Our source for the outcome and AC50 values is PubChem BioAssay (EPA / NIEHS).

In general, AC50 refers to the concentration at which the activity in the assay is half-maximal.

Inconclusive results are not listed. Active and inactive are the calls of the source. How the source made its calls, unless noted: active means hit-call score of the fitted dose curve at least 0.9, where 1 is the maximum; inactive means score below 0.9.

Test [1] in a line: ACEA_ER_80hr: ACEA Biosciences xCELLigence Real-Time Cell Analysis on Estrogen Receptor Agonism for Proliferation (AID 2282667; active means hit-call score of the fitted dose curve at least 0.9, where 1 is the maximum). The note with it: T47D proliferation, impedance (xCELLigence), 80 h. In short, it runs like this: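 Cell-growth kinetics were measured by impedance in T47D cells treated continuously with compound (top 100 uM final, 1:4 steps, 8 points). Activity at 80 h was scored as signal gain over the DMSO baseline.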

Test [2] in a line: APR_HepG2_CellCycleArrest_24hr: Apredica 24-hour HepG2 Assay for Cell Cycle Arrest (AID 2282905).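 Further: cell cycle arrest scored as ratio of 2N to 4N nuclear DNA content.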 The note with it: imaging, actives raise or lower the signal. In short, it runs like this: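 Readout: Hoechst 33342 nuclear DNA content by high-content fluorescent imaging, six images/well, 20x. Human HepG2 liver cells, 24 hr compound exposure, 0.39–200 uM, final DMSO 0.5% v/v. Gain or loss fitted relative to DMSO baseline.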

A short description of test [3]: APR_HepG2_NuclearSize_24hr: Apredica 24-hour HepG2 Assay for Nuclear Size (AID 2282907). The note with it: high-content imaging, actives raise or lower the signal. In short, it runs like this:
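Read-out: nuclear diameter from Hoechst 33342 (2 ug/mL) imaging of fixed HepG2 cells, 20x, six fields/well. Compounds ran at 0.39–200 uM for 24 hr, 0.5% DMSO final. Gain or loss was fitted bidirectionally relative to the DMSO baseline.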

A short description of test [4]: APR_HepG2_CellLoss_24hr: Apredica 24-hour HepG2 Assay for Cell Loss (AID 2282908).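 On AC50: fit in both directions so a hit may be cell loss or gain.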 The note with it: high-content imaging. In short, it runs like this: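 Read-out: Hoechst 33342-stained nuclei counted by automated fluorescence imaging after formaldehyde fixation and Triton permeabilization. Ten concentrations, 0.39 to 200 uM, duplicate wells, 0.5% DMSO final. Gain or loss of signal fitted relative to DMSO baseline.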

Test [5] in a line: APR_HepG2_MicrotubuleCSK_24hr: Apredica 24-hour HepG2 Assay for Microtubule CSK Stabilty (AID 2282909). The note with it: HepG2 microtubule cytoskeleton imaging, actives raise or lower the signal. In short, it runs like this: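 Read-out: alpha-tubulin immunofluorescence intensity by automated high-content imaging of fixed HepG2 cells after 24 h compound treatment. Ten concentrations, 0.39 to 200 uM, in duplicate; DMSO 0.5% v/v. Taxol positive control; DMSO-normalized bidirectional curve fitting.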

The nature of test [6]: APR_HepG2_MitoticArrest_24hr: Apredica 24-hour HepG2 Assay for Mitotic Arrest (AID 2282910). The note with it: high-content imaging, actives raise or lower the signal. In outline:
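High-content imaging of fixed HepG2 cells labeled with Hoechst 33342 and anti-phospho-histone H3, after 24 h treatment. Ten concentrations 0.39 to 200 uM in duplicate, final DMSO 0.5%; changes fitted both directions relative to DMSO.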

Test [7] can be described thus: APR_HepG2_MitoMembPot_24hr: Apredica 24-hour HepG2 Assay for Mitochondrial Membrane Potential (AID 2282911). The note with it: imaging, actives raise or lower the signal. In short, it runs like this: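 Human hepatoma HepG2 cultures received ten compound concentrations up to 200 uM for 24 hr. Membrane-potential dye signal, captured by automated fluorescence microscopy, was scored for gain or loss against DMSO controls.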

The nature of test [8]: APR_HepG2_MitoMass_24hr: Apredica 24-hour HepG2 Assay for Mitochondrial Mass (AID 2282912). The note with it: high-content imaging, actives raise or lower the signal. In outline:
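HepG2, 24 hr dosing, 10 concentrations 0.39–200 uM in duplicate, DMSO 0.5% final. MitoTracker Red CMXRos 250 nM, 30 min pre-fix; 3.7% formaldehyde fix. Imaging-based fluorescence intensity; gain/loss fit vs DMSO baseline.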

Test [9] in a line: APR_HepG2_p53Act_24hr: Apredica 24-hour HepG2 Assay for p53 Activation (AID 2282913).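 Further: p53 protein immunofluorescence averaged per cell in HepG2 with Hoechst nuclei.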 The note with it: high-content imaging, actives raise or lower the signal. In short, it runs like this:
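Automated fluorescence imaging quantifies p53 immunostaining in HepG2 cells after a 24 hr exposure (0.39–200 uM, duplicate, 0.5% DMSO). Nuclei are located by Hoechst 33342 staining.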

A short description of test [10]: APR_HepG2_CellCycleArrest_72hr: Apredica 72-hour HepG2 Assay for Cell Cycle Arrest (AID 2282914). The note with it: high-content imaging, actives raise or lower the signal. In short, it runs like this:
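Cell cycle arrest in HepG2 was scored from nuclear DNA content after 72 hr compound treatment (0.39–200 uM). Activity, either gain or loss, was fitted against the DMSO baseline.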

Test [11] can be described thus: APR_HepG2_CellLoss_72hr: Apredica 72-hour HepG2 Assay for Cell Loss (AID 2282915). The note with it: high-content imaging. In short, it runs like this: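 Cell number comes from Hoechst 33342-labelled nuclei, imaged at 20x after 3.7% formaldehyde fixation. Dosing was 0.39–200 uM, ten concentrations in duplicate, 0.5% DMSO final, for 72 h. Bidirectional fit relative to DMSO baseline.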

Test [12] can be described thus: APR_HepG2_P-H2AX_72hr: Apredica 72-hour HepG2 Assay for H2AX Phosphorylation (AID 2282916).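 Further: phospho-histone H2A.x immunostain intensity per cell marking DNA damage.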 The note with it: imaging, actives raise or lower the signal. In short, it runs like this:
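Readout: phospho-H2A.x immunofluorescence (FITC secondary) plus Hoechst nuclear stain, high-content imaging at 20x, six fields/well. HepG2, 72 hr compound exposure, 0.39–200 uM, final DMSO 0.5% v/v. Gain or loss fitted relative to DMSO baseline.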

Test [13] in a line: APR_HepG2_MitoMembPot_72hr: Apredica 72-hour HepG2 Assay for Mitochondrial Membrane Potential (AID 2282917). The note with it: imaging, actives raise or lower the signal. In outline: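 Membrane potential read by MitoTracker Red CMXRos (250 nM, 30 min, pre-fixation) fluorescence imaging of HepG2 after 72 hr exposure. Ten concentrations, 0.39–200 uM, duplicate wells, 0.5% DMSO; fitted in both directions against DMSO baseline.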

Test [14] in a line: APR_HepG2_MitoticArrest_72hr: Apredica 72-hour HepG2 Assay for Mitotic Arrest (AID 2282918). The note with it: high-content imaging, actives raise or lower the signal. In short, it runs like this: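 Mitotic arrest in HepG2 is scored from phospho-histone H3 staining after 72 hr dosing across 0.39–200 uM, with DMSO at 0.5% v/v. Nuclei are identified by Hoechst 33342 and fluorescence intensity is quantified per cell.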

Test [15] is described as follows: APR_HepG2_MicrotubuleCSK_72hr: Apredica 72-hour HepG2 Assay for Microtubule CSK Stabilty (AID 2282919). The note with it: HepG2 microtubule cytoskeleton, high-content imaging, actives raise or lower the signal. In short, it runs like this:
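High-content imaging of alpha-tubulin staining in fixed HepG2 cells after 72 hr treatment with ten concentrations from 0.39 to 200 uM (0.5% DMSO). Fitting was bidirectional against DMSO; taxol served as positive control.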

Test [16] can be described thus: APR_HepG2_P-H2AX_24hr: Apredica 24-hour HepG2 Assay for H2AX Phosphorylation (AID 2282920). The note with it: high-content imaging, actives raise or lower the signal. In short, it runs like this:
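Signal comes from a FITC-labeled secondary detecting phospho-histone H2A.x in fixed HepG2 cells, quantified by automated imaging at 20x. Dosing ran 24 hr across 0.39–200 uM with 0.5% v/v DMSO.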

Test [17] can be described thus: APR_HepG2_StressKinase_72hr: Apredica 72-hour HepG2 Assay for Stress Kinase (AID 2282921). The note with it: HepG2 stress kinase (phospho-c-Jun) imaging, actives raise or lower the signal. In outline: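 Phospho-c-Jun immunofluorescence measured by high-content imaging at 20x, six fields per well; bidirectional curve fitting against DMSO as baseline. Dosing: 0.39–200 uM, 72 h, 0.5% DMSO final.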

The nature of test [18]: APR_HepG2_StressKinase_24hr: Apredica 24-hour HepG2 Assay for Stress Kinase (AID 2282922). The note with it: HepG2 stress kinase (phospho-c-Jun) imaging, actives raise or lower the signal. In short, it runs like this: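 High-content imaging of phospho-c-Jun immunofluorescence in fixed, permeabilized HepG2 cells after 24 h dosing. Ten concentrations, 0.39 to 200 uM, run in duplicate at 0.5% v/v DMSO; gain or loss of signal versus DMSO.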

A short description of test [19]: APR_HepG2_p53Act_72hr: Apredica 72-hour HepG2 Assay for p53 Activation (AID 2282923).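 Further: average cellular p53 protein immunofluorescence intensity in HepG2 cells.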 The note with it: high-content imaging, actives raise or lower the signal. In outline:
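Readout: p53 immunofluorescence quantified by automated high-content imaging at 20x, six fields per well, nuclei located via Hoechst. Dosing ran 72 hr over ten concentrations from 0.39 to 200 uM; bidirectional curve fitting against DMSO baseline.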

Test [20] can be described thus: APR_HepG2_MitoMass_72hr: Apredica 72-hour HepG2 Assay for Mitochondrial Mass (AID 2282924).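 Further: MitoTracker Red CMXRos stain intensity per cell imaged as mitochondrial mass.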 The note with it: high-content imaging, actives raise or lower the signal. In short, it runs like this:
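Readout is imaged MitoTracker Red (250 nM, 30 min, pre-fixation) signal, fitted bidirectionally against DMSO baseline. Human HepG2 liver cells received compound 0.39–200 uM in duplicate for 72 hr, final DMSO 0.5%.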

On to `C=C(C)C(=O)OCCC(F)(F)C(F)(F)C(F)(F)C(F)(F)C(F)(F)C(F)(F)F`, for which the compound was called inactive in test [1], in test [2], in [3], in [4], in test [5] and in test [6]. Also, the outcome in [7], in [8], in test [9], in test [10], in test [11] and in test [12] was inactive. The call in test [13], in [14], in [15], in test [16], in test [17] and in test [18] was inactive. Further, the compound was classed as inactive in test [19] and in test [20].
For `CCCOC(=O)c1ccc(O)cc1`, the AC50 in test [1] was 2.7 µM (active). Moreover, the compound was classed as inactive in test [2], in [3], in test [4], in test [5], in test [6] and in test [7]. Further, the outcome in test [8], in [9], in test [10], in [11], in test [12] and in test [13] was inactive. Moreover, the compound was classed as inactive in [14], in test [15], in test [16], in test [17], in [18] and in [19]. Moreover, in [20], the result was inactive.
With `CCc1ccc(CCOc2ccc(CC3SC(=O)NC3=O)cc2)nc1` (stereo not given), the outcome in test [1], in test [3], in test [5], in test [6], in test [7] and in test [8] was inactive. Moreover, the compound was called inactive in test [9], in test [13], in test [15], in test [16], in test [17] and in test [18]. Further, the result in [19] was inactive. Also, the AC50 was 30.6 µM (active) in test [2]; 110 µM (active) in test [4]; 94.4 µM (active) in test [10]; 112 µM (active) in [11]; 103 µM (active) in [12]; 103 µM (active) in [14]. The AC50 in [20] was 57.6 µM (active).
Consider `CCN(CC)CCNc1ccc(CNC=O)c2sc3ccc(OC)cc3c(=O)c12`, for which the call in test [1], in test [3], in test [5], in test [7], in test [12] and in [13] was inactive. In addition, the call in [15], in [17], in [18], in test [19] and in test [20] was inactive. The AC50 in test [2] was 5.68 µM (active); in [4], 60.2 µM (active); in test [6], 7.05 µM (active); in test [8], 32.6 µM (active); in [9], 2.62 µM (active); in test [10], 6.28 µM (active). Besides, the values for the AC50 in test [11], in [14] and in test [16] were 7.4 µM (active), 5 µM (active) and 5.94 µM (active), respectively.
On to `O=[N+]([O-])c1ccc(O)cc1`, for which the compound was classed as inactive in test [1], in test [2], in test [3], in test [4], in test [5] and in [6]. For the same compound, the outcome in test [7], in [8], in test [9], in [10], in [11] and in [12] was inactive. In addition, the compound was called inactive in test [13], in [14], in [15], in [16], in [17] and in test [18]. The result in test [19] and in test [20] was inactive.
